The record followed here is PubChem BioAssay (NCATS).

Several values for one entry are separate records, joined by “and”; a condition that tells them apart may be missing. Equal entries are not always repeated. Records with an inconclusive call do not appear. A structure can be active in one record and inactive in another. A number with no mark means an inactive call. Activity calls are given as the source filed them. Calls come from the whole dose curve; as a rule, active = well fitted cell-killing curve with a large enough effect; inconclusive = small, poorly fitted or top-dose-only effect; inactive = flat fitted curve, though single readings scatter.
% is set by controls: 0 for no effect and ±100 for the full control effect.

A short description of this assay: Cellular viability qHTS for adrenocortical cancer (ACC) cell line SW-13 (AID 1963989).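 For activity (max response): cells grown in serum-free medium with ITS supplement.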 Note: nearly all actives have a fitted effect of over 65% in size. The settings on record: SW-13 ACC cells viability, CellTiter-Glo, 48 h; activity (max response): active compounds read low. The source says: PI: Naris Nilubol, MD Surgical Oncology Program, National Cancer Institute (NCI) National Institute of Health (NIH), Bethesda, Maryland Adrenocortical cancer (ACC) is a rare malignancy with poor survival outcomes and few treatment options. Currently, mitotane is the only FDA-approved therapy for ACC. Although adjuvant radiation therapy is rarely utilized, it has the potential to improve survival in select cases. Through a quantitative high-throughput drug screen (qHTS), we identified auranofin (AF), a thioredoxin reductase (TXNRD) inhibitor, as a promising candidate drug. This study aims to evaluate whether AF can enhance the efficacy of radiation therapy in the treatment of ACC. Two human ACC cell lines, SW-13 and NCI-H295R, were screened using the National Center for Advancing Translational Sciences (NCATS) Pharmaceutical Collection (NPC) and the Mechanism Interrogation PlatE (MIPE) library (~4,991 compounds). CellTiter-Glo (Cat # G7570, Promega, Madison, WI) was utilized to measure cell viability. Described herein are the results of the corresponding viability assay.
PROTOCOL TABLE (as described by Inglese J, Shamu CE and Guy RK. 2007) SEQUENCE No. (e.g., 1, 2, 3, etc.); […] (e.g., Cells, Incubation, Reagent, etc.); VALUE; DESCRIPTION. 1; Cells; 5 uL; white, solid-bottom, 1536-well tissue-culture treated plates. 2; Time; overnight culture at 37C with 5% CO2. 3; Compounds and control; 23 nL; Kalypsis pin tool (Wako USA) equipped with a 1536-well pin head to transfer to the assay plates. 4; Time; 48 hours; 37C with 5% CO2. 5; Reagent; 4 uL; CellTiter-Glo luminescent substrate mix. 6; Time; 20 min at room temperature. 7; Detection; Luminescence; ViewLux plate reader NOTES (numbers refer to Sequence numbers above) 1. SW13 cells were harvested from a T175 flask and resuspended in ITS-supplemented DMEM serum-free medium at a concentration of 300 000 cells/mL. Then 5 uL of resuspended cells were dispensed into each well of white, solid-bottom, 1536-well tissue-culture-treated plates using a multidrop combi dispenser. The plates were covered with stainless steel gasket lids. 2-3. The plates were cultured overnight at 37C with 5% CO2. Twenty-three nL of compounds (eight selected concentrations from the NPC / MIPE) or positive control (10 mM stock of bortezomib) in DMSO was transferred to each well of the assay plate using a pin tool (Kalypsys, San Diego, CA, USA). The final concentration of the compounds in the 5 uL assay volume ranged from 0.5 nM to 46 uM. 4-6. After 48 hours of incubation at 37C and 5% CO2, 4 uL of CellTilter-Glo luminescent substrate mix (Promega, Madison, WI, USA) was added to each well. Then the plates were incubated for 20 minutes at room temperature. 7. After incubation, luminescence was measured using a ViewLux plate reader (PerkinElmer, Waltham, MA, USA) with a clear filter was used to measure the number of metabolically competent cells. To determine compound activity in the qHTS assay, the titration-response data for each sample was plotted and modeled by a four-parameter logistic fit yielding IC50 and efficacy (maximal response) values. […] REFERENCES: Inglese J, Shamu CE and Guy RK, Reporting data from high throughput screening of small molecule libraries, Nature Chemical Biology, 2007, 3(8): 438-441. doi.org/10.1038/nchembio0807-438.
For orientation: Quantitative high-throughput screening tests each substance at several concentrations.
As for `CC(=O)OC[C@@H]1O[C@@H](n2ccc(=O)[nH]c2=O)[C@H](OC(C)=O)[C@H]1OC(C)=O`, the activity (max response) was -1.19%.
Still for that read-out and setting: next, `CN1CCN(C2=Nc3cc(Cl)ccc3Nc3ccccc32)CC1`: -14.9%.
As for `COC(=O)/C=C/C(=O)OC`, the activity (max response) is -9.41%.
Still for that read-out and setting: next, `Cc1ccc(Nc2nccc(N(C)c3ccc4c(C)n(C)nc4c3)n2)cc1S(N)(=O)=O`: -20.1%.
Turning to `Cc1ccc(C(N)=O)cc1Nc1nccc(-c2cn(C(C)C)c3cnccc23)n1`, the Potency was 8.91 µM (active).
Consider `[2H]c1nc(C)nc([2H])c1-c1cc(NC[C@@H](C)c2cccc3c(C(=O)NC)ccnc23)ncn1`, for which the activity (max response) is 14.2%.
Regarding `CCS(=O)(=O)Nc1ccc(Oc2ccc(F)cc2F)c(-c2cn(C)c(=O)c3[nH]ccc23)c1`, the Potency was 2 µM (active).
On to `CC1(N)CCN(c2cnc(-c3cccc(Cl)c3Cl)c(N)n2)CC1`, for which the activity (max response) was -1.73%.
Regarding `CN(C)C/C=C/C(=O)Nc1cccc(C(=O)Nc2cccc(Nc3ncc(Cl)c(-c4c[nH]c5ccccc45)n3)c2)c1`, the Potency was 0.316 µM (active).
Consider `COCCOc1cnc2ccn([C@H](C)c3nnc4c(F)cc(-c5cnn(C)c5)cn34)c(=O)c2c1`, for which the activity (max response) is -16.1%.
The same measure, in the same setting: the same measure for `Clc1cccc(Cl)c1NC1=NCCN1`: 13.1%; for `O=c1[nH]c(=O)n([C@H]2C[C@H](O)[C@@H](CO)O2)cc1I`: -5.04% and -11.6%.
On to `Cc1cnc(Nc2ccc(F)cc2Cl)nc1-c1c[nH]c(C(=O)N[C@H](CO)c2cccc(Cl)c2)c1`, for which the Potency is 20 µM (active).
`CC(=O)OC[C@H]1O[C@@H](OC(C)=O)[C@H](OC(C)=O)[C@@H]1OC(C)=O`: the activity (max response) is 10.4%.
Same read-out and setting: the same measure for `Cc1coc2c1C(=O)C(=O)c1c-2ccc2c1CCCC2(C)C`: 2.82%; for `Cc1[nH]c(C)c(Cl)c(=O)c1Cl`: 4.22%.
Still for that read-out and setting: the same measure for `CN1C(=O)c2ccccc2C1=O`: -9.75%.
`COc1cc([C@@H]2c3cc4c(cc3[C@@H](O[C@@H]3O[C@@H]5CO[C@@H](c6cccs6)O[C@H]5[C@H](O)[C@H]3O)[C@H]3COC(=O)[C@H]23)OCO4)cc(OC)c1O`: the Potency was 2.51 µM (active).
In the case of `C[C@]12CC[C@H](O)CC1=CCC1C2CC[C@]2(C)C(n3cnc4ccccc43)=CCC12` (stereo not given in full), the activity (max response) was -10.3%.
The same measure, in the same setting: the same measure for `Cn1c(=O)c2c(ncn2CCO)n(C)c1=O`: -10.8%.
Take `CN1CCN(Cc2ccc(NC(=O)Nc3ccc(Oc4cc(NC(=O)C5CC5)ncn4)cc3)cc2C(F)(F)F)CC1`: the Potency was 0.316 µM (active).
For `Cc1noc(-c2ccc(CSCCC(=O)O)cc2)c1NC(=O)OC(C)c1ccccc1Cl` (stereo not given), the activity (max response) was -1.37%.
For the molecule `CC(O)C(=O)O` (stereo not given), the activity (max response) was 6.49%.
Same read-out and setting: next, `COc1cc2c(cc1OC)CN(C(=O)[C@H](C)N[C@@H](CCc1ccccc1)C(=O)O)[C@H](C(=O)O)C2`: 4.46%; `C=C1C(=CC=C2CCC[C@]3(C)[C@@H]([C@H](C)C=C[C@H](C)C(C)C)CC[C@@H]23)C[C@@H](O)C[C@@H]1O`: -0.683%.
As to `OCCN(CCO)c1nc(N2CCCCC2)c2nc(N(CCO)CCO)nc(N3CCCCC3)c2n1`, the Potency is 5.17 µM (active) and the activity (max response) was -9.57%.
Regarding `O=C(O)CCCCC(=O)O`, the activity (max response) was 10.5%.
Same read-out and setting: the same measure for `CNC(=O)c1ccc2cc(C3(O)CCn4cncc43)ccc2c1` (stereo not given): -3.07%; for `O=C(/C=C/N1C[C@H]2C[C@@H]1CN2c1ccccn1)c1ccccc1O`: -11.7%; for `NC(=O)NNc1ccccc1`: -10.9%.
As to `C[C@H]1[C@H](NC(=O)/C(=N/OC(C)(C)C(=O)O)c2csc(N)n2)C(=O)N1S(=O)(=O)O` (stereo in doubt), the activity (max response) is 8.46%.
`CNCc1ccc(-c2cc(-c3nc(-c4ccc(S(=O)(=O)C(C)C)cc4)cnc3N)on2)cc1`: the Potency was 3.98 µM (active).
Same read-out and setting: the same measure for `CCCCCCCCCCCCCCCC[n+]1ccccc1`: 3.66 µM (active).
`CCCCCCCCCCCCCC(=O)OC(C)C`: the activity (max response) is 6.54%.
With `COc1cc(N2CCC(N3CCN(C)CC3)CC2)ccc1Nc1ncc(Cl)c(Nc2ccccc2S(=O)(=O)C(C)C)n1`, the Potency was 5.01 µM (active).
With `CC(=O)O[C@H]1CC[C@@]2(C)C(=CC[C@@H]3[C@@H]2CC[C@]2(C)C(C(C)=O)=CC[C@@H]32)C1`, the activity (max response) is 8.77%.
On the same count and under the same terms, next, `Cc1c(C)c2c(c(C)c1OC(=O)c1cccnc1)CC[C@@](C)(CCC[C@H](C)CCC[C@H](C)CCCC(C)C)O2`: -0.414%.
As to `CCN(CC)CCOc1ccc(C(O)(Cc2ccc(Cl)cc2)c2ccc(C)cc2)cc1` (stereo not given), the Potency is 20.6 µM (active).
For the molecule `CN1[C@@H]2CC[C@H]1CC(OC(=O)c1c[nH]c3ccccc13)C2` (stereo not given in full), the activity (max response) was -7.55%.
